Measured values from PubChem BioAssay (NCI).
About 79,000 compounds went through this panel and 15% of them were active in at least one assay; those are over-represented in the sample as a whole. Activity calls are given as the source filed them. Rule as the data show it: active = growth inhibition above about 70%; inactive = the rest.

Assays:
[1] = NCI Yeast Anticancer Drug Screen. Data for the wt1 strain (AID 149);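 also: 0% = growth of vehicle-treated wt1 cultures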; details: S. cerevisiae wt1 strain (SPY 50644) growth inhibition, hits give high values
In short: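 Readout: yeast growth inhibition, normalised to vehicle controls, in the wt1 strain exposed to test compounds.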

[2] = NCI Yeast Anticancer Drug Screen. Data for the mgt1 strain (AID 153); details: S. cerevisiae mgt1 mutant growth inhibition, hits give high values
In short: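 Measured: inhibition of mgt1 yeast growth by compound, normalized to vehicle-treated cultures.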

[3] = NCI Yeast Anticancer Drug Screen. Data for the rad50 strain (AID 155);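 also: 0% = growth of vehicle-only cultures of the same strain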; details: S. cerevisiae rad50 strain growth inhibition, hits give high values
In short: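 Compounds were tested on a yeast strain with an engineered DNA damage repair alteration; the reported value is growth inhibition normalised to vehicle treatment.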

[4] = NCI Yeast Anticancer Drug Screen. Data for the mec2-1 strain (AID 157); details: S. cerevisiae mec2-1 strain, hits give high values
In short: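 Using mec2-1 yeast: add compound, measure growth, express inhibition versus vehicle-treated cultures.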

[5] = NCI Yeast Anticancer Drug Screen. Data for the rad14 strain (AID 159);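 also: 0% = growth of vehicle-treated control cultures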; details: S. cerevisiae rad14 strain growth inhibition, hits give high values
In short: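 Compound-treated yeast with a defined DNA-repair lesion; growth inhibition normalised to vehicle-treated cultures.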

[6] = NCI Yeast Anticancer Drug Screen. Data for the sgs1 mgt1 strain (AID 161);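 also: 0% = growth of cultures given vehicle only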; details: S. cerevisiae sgs1 mgt1 strain, hits give high values
In short: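 Percent growth inhibition was derived by comparing compound-exposed mutant yeast with vehicle-exposed cultures. The strain carries alterations in DNA damage repair.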

[7] = NCI Yeast Anticancer Drug Screen. Data for the CLN2oe strain (AID 163);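 also: 0% = growth of vehicle-only control cultures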; details: S. cerevisiae CLN2oe strain, hits give high values
In short: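 Whole-cell yeast growth assay. A strain engineered for altered cell-cycle control received compound, and inhibition relative to vehicle-treated cultures was recorded.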

[8] = NCI Yeast Anticancer Drug Screen. Data for the cln2 rad14 strain (AID 165);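 also: 0% = growth equal to vehicle treated cultures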; details: S. cerevisiae cln2 rad14 strain, hits give high values
In short: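 Yeast strain cln2 rad14, bearing defects in cell cycle control and DNA repair, serves as the test system; values reflect growth inhibition compared with vehicle.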

[9] = NCI Yeast Anticancer Drug Screen. Data for the bub3 strain (AID 167); details: S. cerevisiae bub3 mutant strain, hits give high values
In short: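 Growth of a checkpoint-deficient yeast mutant is measured after compound exposure. Values represent inhibition relative to vehicle.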

[10] = NCI Yeast Anticancer Drug Screen. Data for the wt2 strain (AID 169);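 also: 0% = growth of vehicle-treated yeast cultures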; details: S. cerevisiae wt2 strain growth inhibition, hits give high values
In short: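 Treated yeast vs. vehicle-treated yeast: growth inhibition determined.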

[11] = NCI Yeast Anticancer Drug Screen. Data for the mlh1 strain (AID 171);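 also: 0% = growth of vehicle-treated control cultures of the same strain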; details: S. cerevisiae mlh1 strain growth inhibition, hits give high values
In short: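 A yeast strain with a defined genetic lesion serves as the test organism. Cultures receive compound or vehicle, and growth is measured.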

[12] = NCI Yeast Anticancer Drug Screen. Data for the sgs1 strain (AID 173);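 also: 0% = growth of vehicle-only control cultures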; details: S. cerevisiae sgs1 mutant, hits give high values
In short: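 A genetically defined yeast mutant is incubated with the test compound, and its growth is compared to that of the same strain given vehicle.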

[13] = NCI Yeast Anticancer Drug Screen. Data for the mlh1 rad18 strain (AID 175); details: S. cerevisiae mlh1 rad18 strain growth inhibition, hits give high values
In short: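 Steps: expose repair-defective yeast to compound; measure growth; express inhibition against vehicle-treated controls.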

[14] = NCI Yeast Anticancer Drug Screen. Data for the rad50EPP+ strain (AID 151);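 also: 0% = growth of vehicle-treated control cultures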; details: S. cerevisiae rad50 mutant strain, hits give high values
In short: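 Read-out is yeast growth inhibition relative to vehicle; cells used were the rad50EPP+ strain.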

[15] = NCI Yeast Anticancer Drug Screen. Data for the rad18 strain (AID 177); details: S. cerevisiae rad18 mutant growth inhibition, hits give high values
In short: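 Measured value is growth inhibition of a yeast strain bearing a DNA repair alteration, referenced to vehicle-treated cells.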

[16] = at 5.0 µM (retest, dose inferred, filed as 0.5)
[17] = at 50.0 µM (retest, dose inferred, filed as 5.0)

Measured: growth inhibition

CN(C)/C=C/c1nnc([N+](=O)[O-])s1
inactive: [1]; at 1.2 µM -7% | [1]; at 3.7 µM -8% | [1]; at 11.0 µM -10% | [1]; at 33.0 µM -1% | [2]; at 1.2 µM -7% | [2]; at 3.7 µM -5% | [2]; at 11.0 µM -5% | [2]; at 33.0 µM -5% | [3]; at 1.2 µM -8% | [3]; at 3.7 µM -3% | [3]; [16] -144% | [3]; at 11.0 µM 49% | [4]; at 1.2 µM 4% | [4]; at 3.7 µM 0% | [4]; [16] -48% | [4]; at 11.0 µM -6% | [4]; at 33.0 µM 1% | [4]; [17] 4% | [5]; at 1.2 µM -4% | [5]; at 3.7 µM 2% | [5]; at 11.0 µM 28% | [6]; [16] -63% | [7]; at 1.2 µM -2% | [7]; at 3.7 µM -3% | [7]; at 11.0 µM -2% | [7]; at 33.0 µM 9% | [8]; [16] -63% | [8]; [17] -23% | [8]; at 50.0 µM 28.6% | [9]; at 1.2 µM -5% | [9]; at 3.7 µM -2% | [9]; [16] -65% | [9]; at 11.0 µM -3% | [9]; at 33.0 µM 6% | [10]; at 1.2 µM -1% | [10]; at 3.7 µM -1% | [10]; at 11.0 µM -2% | [10]; at 33.0 µM 7% | [11]; at 1.2 µM 5% | [11]; at 3.7 µM -8% | [11]; at 11.0 µM -1% | [11]; at 33.0 µM 41% | [12]; at 1.2 µM -2% | [12]; at 3.7 µM -4% | [12]; at 11.0 µM -1% | [12]; at 33.0 µM 24% | [13]; [16] -115%
active: [1]; at 100.0 µM 98% | [2]; at 100.0 µM 98% | [3]; at 33.0 µM 94% | [3]; [17] 90% | [3]; at 50.0 µM 95% | [3]; at 100.0 µM 97% | [4]; at 50.0 µM 76.2% | [4]; at 100.0 µM 90% | [5]; at 33.0 µM 79% | [5]; at 100.0 µM 99% | [6]; [17] 80% | [6]; at 50.0 µM 94% | [7]; at 100.0 µM 97% | [9]; [17] 77% | [9]; at 50.0 µM 96% | [9]; at 100.0 µM 98% | [10]; at 100.0 µM 98% | [11]; at 100.0 µM 99% | [12]; at 100.0 µM 98% | [13]; [17] 77% | [13]; at 50.0 µM 89.8%

C[C](C)(C)[Ge]([O][Ge]([c]1ccccc1)[c]1ccccc1)([O][Ge]([c]1ccccc1)[c]1ccccc1)[C](C)(C)C
inactive: [1]; at 1.2 µM -3% | [1]; at 3.7 µM 5% | [1]; at 11.0 µM 42% | [1]; at 33.0 µM 68% | [14]; at 1.2 µM 0% | [14]; at 3.7 µM 5% | [14]; at 11.0 µM 5% | [14]; at 33.0 µM 1% | [14]; at 100.0 µM -3% | [2]; at 1.2 µM -2% | [2]; at 3.7 µM 3% | [2]; at 11.0 µM 44% | [2]; at 33.0 µM 67% | [2]; at 100.0 µM 62% | [3]; at 1.2 µM -1% | [3]; at 3.7 µM 6% | [3]; [16] 12% | [3]; at 11.0 µM 42% | [3]; at 33.0 µM 63% | [3]; [17] 63% | [4]; at 1.2 µM 4% | [4]; at 3.7 µM 21% | [4]; [16] 29% | [4]; at 11.0 µM 60% | [4]; at 50.0 µM 65.8% | [5]; at 1.2 µM -4% | [5]; at 3.7 µM 1% | [5]; at 11.0 µM 23% | [5]; at 33.0 µM 46% | [5]; at 100.0 µM 57% | [6]; [16] 19% | [6]; at 50.0 µM 61.6% | [7]; at 1.2 µM 4% | [7]; at 3.7 µM 18% | [7]; at 11.0 µM 55% | [9]; at 1.2 µM -4% | [9]; at 3.7 µM 4% | [9]; [16] 9% | [9]; at 11.0 µM 53% | [10]; at 1.2 µM -1% | [10]; at 3.7 µM 10% | [10]; at 11.0 µM 46% | [10]; at 33.0 µM 64% | [10]; at 100.0 µM 64% | [11]; at 1.2 µM 0% | [11]; at 3.7 µM 9% | [11]; at 11.0 µM 49% | [11]; at 33.0 µM 66% | [11]; at 100.0 µM 68% | [12]; at 1.2 µM 8% | [12]; at 3.7 µM 27% | [13]; [16] 48% | [15]; at 1.2 µM 4% | [15]; at 3.7 µM 20% | [15]; at 11.0 µM 56%
active: [1]; at 100.0 µM 75% | [3]; at 50.0 µM 71.9% | [3]; at 100.0 µM 71% | [4]; at 33.0 µM 80% | [4]; [17] 75% | [4]; at 100.0 µM 79% | [6]; [17] 80% | [7]; at 33.0 µM 74% | [7]; at 100.0 µM 81% | [9]; at 33.0 µM 77% | [9]; [17] 79% | [9]; at 50.0 µM 76.7% | [9]; at 100.0 µM 79% | [12]; at 11.0 µM 71% | [12]; at 33.0 µM 78% | [12]; at 100.0 µM 76% | [13]; [17] 90% | [13]; at 50.0 µM 75.9% | [15]; at 33.0 µM 73% | [15]; at 100.0 µM 74%

Cc1c2ccnc(C(=O)NCCN(C)C)c2cc2c3cc(O)ccc3n(C)c12
inactive: [1]; at 1.2 µM 2% | [1]; at 3.7 µM 5% | [1]; at 11.0 µM 10% | [1]; at 33.0 µM 20% | [1]; at 100.0 µM 29% | [14]; at 1.2 µM -2% | [14]; at 3.7 µM 4% | [14]; at 11.0 µM 22% | [14]; at 33.0 µM 44% | [14]; at 100.0 µM 56% | [2]; at 1.2 µM 0% | [2]; at 3.7 µM 2% | [2]; at 11.0 µM 8% | [2]; at 33.0 µM 10% | [2]; at 100.0 µM 30% | [3]; at 1.2 µM 1% | [3]; at 3.7 µM 20% | [3]; [16] 11% | [3]; at 11.0 µM 67% | [3]; [17] 59% | [4]; at 1.2 µM 1% | [4]; at 3.7 µM 6% | [4]; [16] -7% | [4]; at 11.0 µM 14% | [4]; at 33.0 µM 26% | [4]; [17] 7% | [4]; at 50.0 µM 23.8% | [4]; at 100.0 µM 39% | [5]; at 1.2 µM 1% | [5]; at 3.7 µM 3% | [5]; at 11.0 µM 9% | [5]; at 33.0 µM 21% | [5]; at 100.0 µM 37% | [6]; [16] -4% | [6]; [17] 8% | [6]; at 50.0 µM 13.3% | [7]; at 1.2 µM 0% | [7]; at 3.7 µM 1% | [7]; at 11.0 µM 0% | [7]; at 33.0 µM 9% | [7]; at 100.0 µM 19% | [8]; [16] 4% | [8]; [17] 33% | [8]; at 50.0 µM 44.5% | [9]; at 1.2 µM 1% | [9]; at 3.7 µM 1% | [9]; [16] 40% | [9]; at 11.0 µM 4% | [9]; at 33.0 µM 14% | [9]; [17] 42% | [9]; at 50.0 µM 8.05% | [9]; at 100.0 µM 23% | [11]; at 1.2 µM 4% | [11]; at 3.7 µM 4% | [11]; at 11.0 µM 10% | [11]; at 33.0 µM 21% | [11]; at 100.0 µM 32% | [12]; at 1.2 µM -2% | [12]; at 3.7 µM 2% | [12]; at 11.0 µM 4% | [12]; at 33.0 µM 17% | [12]; at 100.0 µM 32% | [13]; [16] 0% | [13]; [17] -1% | [13]; at 50.0 µM 46.4% | [15]; at 1.2 µM -5% | [15]; at 3.7 µM -4% | [15]; at 11.0 µM -1% | [15]; at 33.0 µM 3% | [15]; at 100.0 µM 15%
active: [3]; at 33.0 µM 88% | [3]; at 50.0 µM 92.1% | [3]; at 100.0 µM 92%
